Compounds without any hit were thinned out: in the full panel of roughly 79,000, 15% have a hit. Active and inactive are the calls of the source. Rule as the data show it: active = growth inhibition above about 70%; inactive = the rest.
Assays:
[1] = NCI Yeast Anticancer Drug Screen. Data for the rad14 strain (AID 159);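 also: 0% = growth of vehicle-treated control cultures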; settings: S. cerevisiae rad14 strain growth inhibition, stronger effect = higher value
Method in brief: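 A mutant yeast strain defective in DNA damage repair is treated with compound; inhibition of its growth is scored against untreated, vehicle-exposed cultures.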

[2] = NCI Yeast Anticancer Drug Screen. Data for the sgs1 mgt1 strain (AID 161);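 also: 0% = growth of cultures given vehicle only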; settings: S. cerevisiae sgs1 mgt1 strain, stronger effect = higher value
Method in brief: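 Genetically altered yeast, compound exposure, growth inhibition relative to vehicle.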

[3] = NCI Yeast Anticancer Drug Screen. Data for the CLN2oe strain (AID 163);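 also: 0% = growth of vehicle-only control cultures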; settings: S. cerevisiae CLN2oe strain, stronger effect = higher value
Method in brief: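 Strain altered in cell-cycle control, incubated with compound; growth compared to solvent-treated controls.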

[4] = NCI Yeast Anticancer Drug Screen. Data for the cln2 rad14 strain (AID 165);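 also: 0% = growth equal to vehicle treated cultures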; settings: S. cerevisiae cln2 rad14 strain, stronger effect = higher value
Method in brief: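 The screen exposed genetically defined yeast (cln2 rad14) to test compounds and scored growth inhibition relative to vehicle-treated controls.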

[5] = NCI Yeast Anticancer Drug Screen. Data for the bub3 strain (AID 167); settings: S. cerevisiae bub3 mutant strain, stronger effect = higher value
Method in brief: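 Steps: expose the mutant yeast strain to compound; grow alongside vehicle-treated cultures; measure growth; express inhibition against the vehicle cultures.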

[6] = NCI Yeast Anticancer Drug Screen. Data for the wt2 strain (AID 169);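 also: 0% = growth of vehicle-treated yeast cultures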; settings: S. cerevisiae wt2 strain growth inhibition, stronger effect = higher value
Method in brief: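 Steps: yeast strain treated with compound; growth recorded; inhibition calculated relative to cultures given vehicle alone.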

[7] = NCI Yeast Anticancer Drug Screen. Data for the mlh1 strain (AID 171);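 also: 0% = growth of vehicle-treated control cultures of the same strain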; settings: S. cerevisiae mlh1 strain growth inhibition, stronger effect = higher value
Method in brief: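 Yeast screen: mutant strain plus compound, growth scored against vehicle control wells.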

[8] = NCI Yeast Anticancer Drug Screen. Data for the sgs1 strain (AID 173);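 also: 0% = growth of vehicle-only control cultures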; settings: S. cerevisiae sgs1 mutant, stronger effect = higher value
Method in brief: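 Inhibition of yeast growth served as the measure. The mutant strain was treated with each compound, and growth was normalised to cultures receiving vehicle alone.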

[9] = NCI Yeast Anticancer Drug Screen. Data for the mlh1 rad18 strain (AID 175); settings: S. cerevisiae mlh1 rad18 strain growth inhibition, stronger effect = higher value
Method in brief: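 Compound-treated yeast growth, normalised to vehicle controls. Strain bears defined DNA repair mutations.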

[10] = NCI Yeast Anticancer Drug Screen. Data for the rad18 strain (AID 177); settings: S. cerevisiae rad18 mutant growth inhibition, stronger effect = higher value
Method in brief: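 Inhibition values reflect reduced yeast growth compared with vehicle-treated controls, using a strain engineered with a DNA damage repair defect.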

[11] = NCI Yeast Anticancer Drug Screen. Data for the rad52 strain (AID 147);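 also: 0% = growth of vehicle-treated control cultures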; settings: S. cerevisiae rad52 mutant growth inhibition, stronger effect = higher value
Method in brief: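 Genetically altered yeast (DNA damage repair defect) treated with compound; inhibition calculated relative to vehicle.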

[12] = NCI Yeast Anticancer Drug Screen. Data for the rad50EPP+ strain (AID 151);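 also: 0% = growth of vehicle-treated control cultures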; settings: S. cerevisiae rad50 mutant strain, stronger effect = higher value
Method in brief: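 Strain rad50EPP+; compound exposure; % growth inhibition vs vehicle.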

[13] = NCI Yeast Anticancer Drug Screen. Data for the mgt1 strain (AID 153); settings: S. cerevisiae mgt1 mutant growth inhibition, stronger effect = higher value
Method in brief: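 Read-out: yeast growth inhibition vs vehicle control. Strain mgt1, drawn from a panel altered in DNA damage repair or cell cycle control.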

[14] = NCI Yeast Anticancer Drug Screen. Data for the rad50 strain (AID 155);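 also: 0% = growth of vehicle-only cultures of the same strain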; settings: S. cerevisiae rad50 strain growth inhibition, stronger effect = higher value
Method in brief: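 Inhibition values express reduced yeast growth in compound-treated cultures relative to vehicle-treated controls.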

[15] = NCI Yeast Anticancer Drug Screen. Data for the mec2-1 strain (AID 157); settings: S. cerevisiae mec2-1 strain, stronger effect = higher value
Method in brief: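 Cells of the genetically defined mec2-1 yeast strain are incubated with test compound. Inhibition of growth is calculated against vehicle-treated controls.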

[16] = NCI Yeast Anticancer Drug Screen. Data for the wt1 strain (AID 149);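 also: 0% = growth of vehicle-treated wt1 cultures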; settings: S. cerevisiae wt1 strain (SPY 50644) growth inhibition, stronger effect = higher value
Method in brief: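 Compounds are added to wt1 yeast cultures. Growth is then measured. Inhibition is expressed relative to vehicle-treated controls.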

[17] = at 5.0 µM (retest, dose inferred, filed as 0.5)
[18] = at 50.0 µM (retest, dose inferred, filed as 5.0)

Measured: growth inhibition

O=C1C2C(C(=O)N1c1ccc(OCc3ccccc3)cc1)C1c3ccccc3C2C2CCCCN21 (centres undefined)
inactive: [2]; [17] 1% | [2]; [18] 61% | [3]; at 1.2 µM -5% | [3]; at 3.7 µM -10% | [3]; at 11.0 µM -12% | [3]; at 33.0 µM -12% | [3]; at 100.0 µM 56% | [4]; [17] -14% | [4]; [18] -15% | [4]; at 50.0 µM 4.85% | [5]; at 1.2 µM -4% | [5]; at 3.7 µM -8% | [5]; [17] -5% | [5]; at 11.0 µM -1% | [5]; at 33.0 µM 23% | [5]; [18] 47% | [6]; at 1.2 µM -3% | [6]; at 3.7 µM -4% | [6]; at 11.0 µM -6% | [6]; at 33.0 µM 18% | [7]; at 1.2 µM 1% | [7]; at 3.7 µM 4% | [7]; at 11.0 µM 0% | [7]; at 33.0 µM 28% | [8]; at 1.2 µM -2% | [8]; at 3.7 µM -1% | [8]; at 11.0 µM -2% | [8]; at 33.0 µM 19% | [9]; [17] -6% | [9]; [18] 69% | [10]; at 1.2 µM -3% | [10]; at 3.7 µM 12% | [10]; at 11.0 µM 8% | [10]; at 33.0 µM 24%
active: [1]; at 100.0 µM 97% | [2]; at 50.0 µM 90.7% | [5]; at 50.0 µM 83.3% | [5]; at 100.0 µM 88% | [6]; at 100.0 µM 94% | [7]; at 100.0 µM 95% | [8]; at 100.0 µM 94% | [9]; at 50.0 µM 90.9% | [10]; at 100.0 µM 81%

O=C1C=CC(=O)N1c1ccc2c(c1)Cc1cc(NC(=O)C(F)(F)F)ccc1-2
inactive: [11]; at 1.2 µM 12% | [11]; at 3.7 µM 24% | [11]; at 11.0 µM 42% | [11]; at 33.0 µM 60% | [12]; at 1.2 µM 29% | [13]; at 1.2 µM 11% | [13]; at 3.7 µM 20% | [13]; at 11.0 µM 31% | [13]; at 33.0 µM 57% | [14]; at 1.2 µM 13% | [14]; at 3.7 µM 24% | [14]; [17] 52% | [14]; at 11.0 µM 41% | [15]; at 1.2 µM 13% | [15]; at 3.7 µM 26% | [15]; at 11.0 µM 42% | [15]; at 33.0 µM 62% | [1]; at 1.2 µM 20% | [1]; at 3.7 µM 31% | [1]; at 11.0 µM 42% | [1]; at 33.0 µM 66% | [3]; at 1.2 µM 2% | [3]; at 3.7 µM 11% | [3]; at 11.0 µM 18% | [3]; at 33.0 µM 26% | [3]; at 100.0 µM 50% | [4]; [17] 10% | [4]; [18] 51% | [4]; at 50.0 µM 62.9% | [5]; at 1.2 µM -11% | [5]; at 3.7 µM -5% | [5]; [17] 57% | [5]; at 11.0 µM 7% | [5]; at 33.0 µM 21% | [5]; at 100.0 µM 39% | [6]; at 1.2 µM 7% | [6]; at 3.7 µM 21% | [6]; at 11.0 µM 37% | [6]; at 33.0 µM 55% | [6]; at 100.0 µM 67% | [7]; at 1.2 µM 16% | [7]; at 3.7 µM 32% | [7]; at 11.0 µM 54% | [8]; at 1.2 µM 18% | [8]; at 3.7 µM 37% | [8]; at 11.0 µM 63% | [10]; at 1.2 µM 17% | [10]; at 3.7 µM 29% | [10]; at 11.0 µM 53%
active: [11]; at 100.0 µM 74% | [12]; at 3.7 µM 73% | [12]; at 11.0 µM 88% | [12]; at 33.0 µM 91% | [12]; at 100.0 µM 88% | [13]; at 100.0 µM 77% | [14]; at 33.0 µM 71% | [14]; [18] 91% | [14]; at 50.0 µM 87.7% | [14]; at 100.0 µM 80% | [15]; [17] 87% | [15]; [18] 94% | [15]; at 50.0 µM 83.5% | [15]; at 100.0 µM 77% | [1]; at 100.0 µM 83% | [2]; [17] 71% | [2]; [18] 93% | [2]; at 50.0 µM 86.6% | [5]; [18] 90% | [5]; at 50.0 µM 84.6% | [7]; at 33.0 µM 73% | [7]; at 100.0 µM 85% | [8]; at 33.0 µM 79% | [8]; at 100.0 µM 82% | [9]; [17] 91% | [9]; [18] 93% | [9]; at 50.0 µM 86% | [10]; at 33.0 µM 76% | [10]; at 100.0 µM 82%

NC(=NCc1ccccc1)N/N=C\c1ccnc2ccccc12
inactive: [16]; at 1.2 µM -1% | [16]; at 3.7 µM -1% | [16]; at 11.0 µM -2% | [16]; at 33.0 µM 0% | [16]; at 100.0 µM 2% | [12]; at 1.2 µM -2% | [12]; at 3.7 µM 0% | [12]; at 11.0 µM 1% | [12]; at 33.0 µM 1% | [12]; at 100.0 µM 4% | [13]; at 1.2 µM -4% | [13]; at 3.7 µM -3% | [13]; at 11.0 µM 0% | [13]; at 33.0 µM 3% | [14]; at 1.2 µM 1% | [14]; at 3.7 µM 2% | [14]; [17] -2% | [14]; at 11.0 µM 4% | [14]; at 33.0 µM 7% | [14]; [18] 46% | [14]; at 50.0 µM 36% | [14]; at 100.0 µM 39% | [15]; at 1.2 µM -1% | [15]; at 3.7 µM 0% | [15]; [17] 2% | [15]; at 11.0 µM -1% | [15]; at 33.0 µM 7% | [15]; [18] 56% | [15]; at 50.0 µM 48.8% | [15]; at 100.0 µM 27% | [1]; at 1.2 µM 0% | [1]; at 3.7 µM 3% | [1]; at 11.0 µM 12% | [1]; at 33.0 µM 36% | [1]; at 100.0 µM 61% | [2]; [17] -6% | [2]; at 50.0 µM 66.3% | [3]; at 1.2 µM -6% | [3]; at 3.7 µM -6% | [3]; at 11.0 µM 1% | [3]; at 33.0 µM 22% | [4]; [17] 9% | [4]; [18] 62% | [4]; at 50.0 µM 21.1% | [5]; at 1.2 µM 0% | [5]; at 3.7 µM 0% | [5]; [17] -5% | [5]; at 11.0 µM 1% | [5]; at 33.0 µM 13% | [5]; [18] 60% | [5]; at 50.0 µM 22.4% | [5]; at 100.0 µM 56% | [6]; at 1.2 µM -2% | [6]; at 3.7 µM -3% | [6]; at 11.0 µM -1% | [6]; at 33.0 µM -1% | [6]; at 100.0 µM 38% | [8]; at 1.2 µM -1% | [8]; at 3.7 µM 0% | [8]; at 11.0 µM 1% | [8]; at 33.0 µM 13% | [8]; at 100.0 µM 61% | [9]; [17] 3% | [9]; [18] -21% | [9]; at 50.0 µM 44.4% | [10]; at 1.2 µM -2% | [10]; at 3.7 µM -3% | [10]; at 11.0 µM 0% | [10]; at 33.0 µM 5% | [10]; at 100.0 µM 28%
active: [13]; at 100.0 µM 76% | [2]; [18] 75% | [3]; at 100.0 µM 70%
